Records with an inconclusive call do not appear. Activity calls are given as the source filed them. Unless noted, the call rests on the fitted dose curve; in most records, active means well fitted curve in the direction sought with a large enough effect in the repeat runs; inconclusive means weak or mixed curves; inactive means no such curve, though single readings can be large; an effect the other way counts as inactive or inconclusive.

Experiment [1] can be described thus: qHTS assay to identify small molecule antagonists of the androgen receptor (AR) signaling pathway using the MDA cell line in the presence of 0.5 nM R1881 - cell viability counter screen (AID 1259242). Further: nearly all actives have a fitted effect of over 45% in size. In a few lines:
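qHTS format. MDA-kb2 (MMTV-luc, AR/GR responsive) + cpd + 0.5 nM R1881 final, 16 hr 37C/0% CO2 → CellTiter-Fluor 30 min → fluorescence intensity.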
(In general: Quantitative high-throughput screening tests each substance at several concentrations.)

Experiment [2] is described as follows: qHTS assay to identify small molecule phospholipidosis (PLD) inducers (AID 1259344; active means well fitted curve in the direction sought with a large enough effect; an effect the other way counts as inactive or inconclusive). In a few lines: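 Read-out is LipidTOX Red fluorescence (ex 595/em 615) imaged in HepG2 cells after 24 h compound exposure at 37 C, with Hoechst nuclear counterstain (ex 352/em 461) allowing per-cell normalisation.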
Experiment [3] is described as follows: qHTS assay to identify small molecule HDAC inhibitors (AID 1259364).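 Further: wild-type HCT-116 cells with endogenous class I/II HDAC activity; top concentration of the series differs between compounds; nearly all actives have a fitted effect of over 45% in size.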 In a few lines: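 Quantitative high-throughput format: overnight-seeded HCT-116 cells got compounds for 2 hr at 37C; HDAC-Glo I/II reagent added, 30 min RT, luminescence measured.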
A short description of experiment [4]: qHTS assay to identify small molecule HDAC inhibitors - cell viability counter screen (AID 1259365). Further: series mostly up to about 92 µM; nearly all actives have a fitted effect of over 50% in size. A digest of the protocol: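 Wild-type HCT-116 cells, 1,500/well, cultured overnight, then compound-treated 2 h at 37 C. Viability measured as ATP luminescence with CellTiter-Glo after 30 min at room temperature.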
The nature of experiment [5]: qHTS assay to identify small molecule agonists of the sonic hedgehog signaling (Shh) pathway (AID 1259368; calls by dose curve;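 further: NIH/3T3-derived 3T3Gli1-Luc cells carrying a stable Gli1-driven firefly luciferase reporter; series mostly up to about 92 µM; nearly all actives have a fitted effect of over 15% in size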). In a few lines:
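Quantitative high-throughput format using a Gli1-driven firefly luciferase reporter line derived from NIH/3T3 cells. After a 24 hr compound treatment at 37 C and 5% CO2, luminescence reported Gli1 response element activity.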

Experiment [6] in a line: qHTS assay to identify small molecule agonists of the estrogen receptor beta (ER-beta) signaling pathway - cell viability counter screen (AID 1259380). Further: nearly all actives have a fitted effect of over 30% in size. A digest of the protocol:
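Steps: plate ER-beta-UAS-bla HEK293T cells, rest 6 hr; add compounds in DMSO; incubate 16 hr at 37C, 5% CO2; add FRET substrate 2 hr; add CellTiter-Glo, wait 30 min at room temperature; read luminescence.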

A short description of experiment [7]: qHTS assay to identify small molecule antagonists of the estrogen receptor beta (ER-beta) signaling pathway - cell viability counter screen (AID 1259382). Further: series mostly up to about 92 µM; nearly all actives have a fitted effect of over 55% in size. In a few lines:
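Viability is scored by CellTiter-Glo luminescence (30 min, room temperature) in ER-beta-UAS-bla HEK293T wells already read for reporter fluorescence. Compound exposure lasts 16 hr at 37C alongside 1nM 17-beta-estradiol in charcoal-stripped serum medium.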

Experiment [8] addresses Estrogen receptor (Homo sapiens) (UniProt P03372). Kind of experiment: qHTS assay to identify small molecule agonists of the estrogen receptor alpha (ER-alpha) signaling pathway in the presence of an antagonist (AID 1259383; calls by dose curve; further: nearly all actives have a fitted effect of over 15% in size; further: potency means the concentration at half of the fitted maximal effect; on activation: top concentration of the series differs between compounds). In a few lines:
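Readout was ERE-driven luciferase luminescence in VM7Luc4E2 cells, which express full-length ER-alpha endogenously. Compounds were tested at 15 concentrations for 22hr alongside 10.0nM ICI-182,780 (final concentration).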

A short description of experiment [9]: qHTS assay to identify small molecule agonists or antagonists of the thyroid stimulating hormone receptor (TSHR) signaling pathway - wild type cell line counter screen (AID 1259384; calls by dose curve). In a few lines:
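Wild-type Hek293 cells, 800/well, 18 h at 37C, then compound with Ro20-1724 for 30 min RT. cAMP by HTRF (cAMP-d2/anti-cAMP cryptate), 1 h RT, fluorescence read. 15 concentrations, triplicates.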

Experiment [10] is described as follows: qHTS assay to identify small molecule agonists of the sonic hedgehog signaling (Shh) pathway - cell viability counter screen (AID 1259366). Further: nearly all actives have a fitted effect of over 50% in size. Further: potency means the concentration at half of the fitted maximal effect. In a few lines: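 NIH/3T3-derived Gli1-Luc reporter cells, 2,000 per well, received compound after 4 h and were treated about 23 h at 37C. Viability measured in the same wells by CellTiter-Fluor fluorescence after 1 h.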

Experiment [11] can be described thus: qHTS assay to identify small molecule antagonists of the sonic hedgehog signaling (Shh) pathway - cell viability counter screen (AID 1259367). Further: nearly all actives have a fitted effect of over 55% in size. Further: potency means the concentration at half of the fitted maximal effect. A digest of the protocol: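 Fluorescence read-out (CellTiter-Fluor, 1 hr at 37C) taken after 23 hr compound treatment of 3T3 Gli1-Luc cells stimulated with conditioned medium. Cells were seeded at 2,000 per well and pre-incubated 4 hr.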

A short description of experiment [12]: qHTS assay to identify small molecule antagonists of the sonic hedgehog signaling (Shh) pathway (AID 1259369; calls by dose curve; further: nearly all actives have a fitted effect of over 45% in size; further: potency means the concentration at half of the fitted maximal effect). In a few lines: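 Stable Gli1-Luc reporter NIH/3T3 clone; quantitative HTS in stimulated mode with conditioned medium. Luminescence measured after 24hr compound treatment at 37 C.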
For experiment [13], the target named is Estrogen receptor beta (Homo sapiens) (UniProt Q92731). Kind of experiment: qHTS assay to identify small molecule agonists of the estrogen receptor beta (ER-beta) signaling pathway (AID 1259377; active means well fitted activation curve with a large enough effect in the signal ratio in the repeat runs, not every such curve was filed as active; the % refers to the signal ratio). In a few lines: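 ER-beta-UAS-bla HEK293T cells in medium with 2% charcoal-stripped FBS were exposed to compounds for 16 h at 37C. Beta-lactamase reporter activity was read as fluorescence after 2 h with LiveBLAzer B/G FRET substrate at room temperature.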

For experiment [14] the target is unchanged. The experiment in a line: qHTS assay to identify small molecule antagonists of the estrogen receptor beta (ER-beta) signaling pathway (AID 1259378; active means well fitted inhibition curve with a large enough effect in the signal ratio in the repeat runs, not every such curve was filed as active; the % refers to the signal ratio). A digest of the protocol:
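ER-beta-UAS-bla HEK293T cells in 2% charcoal-stripped FBS medium treated with compound plus 1nM final 17-beta-estradiol for 16 hr at 37C. Beta-lactamase reporter read by FRET substrate fluorescence after 2 hours at room temperature.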

A short description of experiment [15]: qHTS assay to identify small molecule agonists of the androgen receptor (AR) signaling pathway in the presence of an antagonist - cell viability counter screen (AID 1259379).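 Further: MDA-kb2 human breast cancer cells carrying an MMTV luciferase reporter; series mostly up to about 92 µM; nearly all actives have a fitted effect of over 25% in size.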 A digest of the protocol: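 Nilutamide-containing (3.0uM final) MDA-kb2 cultures, 3,000 cells/well, were treated with compounds across 15 concentrations. After 16 hr at 37C with no CO2, cell viability was determined by CellTiter-Fluor fluorescence in the luciferase assay wells.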

The target in experiment [16] is Thyrotropin receptor (Homo sapiens) (UniProt P16473). The experiment in a line: qHTS assay to identify small molecule antagonists of the thyroid stimulating hormone receptor (TSHR) signaling pathway (AID 1259385; calls by dose curve; further: nearly all actives have a fitted effect of over 20% in size). A digest of the protocol: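 TSHR-HEK293 cells (800/well) plated 18 h, then compounds with Ro20-1724 and TSH at 1.5 ng/mL final, 30 min at room temperature. cAMP quantified by HTRF (cAMP-d2/anti-cAMP-cryptate, 1 h); 15 concentrations in triplicate.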

A short description of experiment [17]: qHTS assay to identify small molecule agonists of the estrogen receptor alpha (ER-alpha) signaling pathway in the presence of an antagonist - cell viability counter screen (AID 1259386).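 Further: series mostly up to about 92 µM; cells exposed to compounds for 22 h at 37 °C before the viability read; nearly all actives have a fitted effect of over 30% in size.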 A digest of the protocol: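 In this counter screen, compound effects on VM7Luc4E2 viability were tested in the presence of the antagonist ICI-182,780 at 10.0nM final. Compounds were dosed at 15 concentrations, exposure lasted 22hr, and the CellTiter-Fluor signal was read.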

Experiment [18] has as its target Estrogen receptor (Homo sapiens) (UniProt P03372). Kind of experiment: qHTS assay to identify small molecule antagonists of the estrogen receptor alpha (ER-alpha) signaling pathway using the BG1 cell line in the presence of 0.1 nM 17-beta-estradiol (AID 1259244). Further: nearly all actives have a fitted effect of over 50% in size. Further: potency means the concentration at half of the fitted maximal effect. A digest of the protocol:
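Reporter is a stably transfected luciferase under four estrogen responsive elements in VM7Luc4E2 cells expressing native full-length ER-alpha; inhibition of 0.1 nM (final) 17beta-estradiol-driven signal over 22 h is read by luminescence.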

Sequence of Estrogen receptor beta (Homo sapiens) (Q92731 whole entry, looked up): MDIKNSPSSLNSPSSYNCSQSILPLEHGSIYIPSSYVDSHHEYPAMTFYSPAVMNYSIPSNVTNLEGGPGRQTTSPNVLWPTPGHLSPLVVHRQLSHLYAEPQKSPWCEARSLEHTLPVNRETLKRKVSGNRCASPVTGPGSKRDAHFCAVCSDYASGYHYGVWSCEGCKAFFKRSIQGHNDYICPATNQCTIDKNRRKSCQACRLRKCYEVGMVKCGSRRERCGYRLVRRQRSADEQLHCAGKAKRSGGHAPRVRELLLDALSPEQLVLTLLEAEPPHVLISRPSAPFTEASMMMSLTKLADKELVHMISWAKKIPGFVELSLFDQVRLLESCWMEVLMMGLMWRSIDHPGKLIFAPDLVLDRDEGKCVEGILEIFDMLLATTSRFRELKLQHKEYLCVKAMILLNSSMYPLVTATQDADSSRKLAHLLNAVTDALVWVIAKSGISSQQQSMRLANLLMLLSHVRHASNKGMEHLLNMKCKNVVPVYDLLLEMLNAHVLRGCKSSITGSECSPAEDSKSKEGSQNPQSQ
Sequence of Estrogen receptor (Homo sapiens) (P03372 whole entry, looked up): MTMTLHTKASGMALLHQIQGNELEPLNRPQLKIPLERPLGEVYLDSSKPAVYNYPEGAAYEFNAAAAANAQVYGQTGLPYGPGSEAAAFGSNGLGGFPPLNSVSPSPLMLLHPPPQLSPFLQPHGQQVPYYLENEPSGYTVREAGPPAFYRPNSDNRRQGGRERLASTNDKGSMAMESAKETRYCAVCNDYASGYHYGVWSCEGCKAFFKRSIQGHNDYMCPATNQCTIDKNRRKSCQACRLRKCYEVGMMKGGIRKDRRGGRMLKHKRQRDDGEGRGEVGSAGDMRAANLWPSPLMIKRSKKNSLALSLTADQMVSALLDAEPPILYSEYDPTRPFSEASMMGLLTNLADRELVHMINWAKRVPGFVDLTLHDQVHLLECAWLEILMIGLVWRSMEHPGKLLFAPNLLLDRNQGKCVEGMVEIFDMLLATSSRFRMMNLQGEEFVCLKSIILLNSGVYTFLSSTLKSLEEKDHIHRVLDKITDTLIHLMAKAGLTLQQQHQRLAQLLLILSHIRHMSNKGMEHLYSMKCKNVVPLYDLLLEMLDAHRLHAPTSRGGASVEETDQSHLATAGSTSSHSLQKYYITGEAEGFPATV
Sequence of Thyrotropin receptor (Homo sapiens) (P16473 whole entry, looked up): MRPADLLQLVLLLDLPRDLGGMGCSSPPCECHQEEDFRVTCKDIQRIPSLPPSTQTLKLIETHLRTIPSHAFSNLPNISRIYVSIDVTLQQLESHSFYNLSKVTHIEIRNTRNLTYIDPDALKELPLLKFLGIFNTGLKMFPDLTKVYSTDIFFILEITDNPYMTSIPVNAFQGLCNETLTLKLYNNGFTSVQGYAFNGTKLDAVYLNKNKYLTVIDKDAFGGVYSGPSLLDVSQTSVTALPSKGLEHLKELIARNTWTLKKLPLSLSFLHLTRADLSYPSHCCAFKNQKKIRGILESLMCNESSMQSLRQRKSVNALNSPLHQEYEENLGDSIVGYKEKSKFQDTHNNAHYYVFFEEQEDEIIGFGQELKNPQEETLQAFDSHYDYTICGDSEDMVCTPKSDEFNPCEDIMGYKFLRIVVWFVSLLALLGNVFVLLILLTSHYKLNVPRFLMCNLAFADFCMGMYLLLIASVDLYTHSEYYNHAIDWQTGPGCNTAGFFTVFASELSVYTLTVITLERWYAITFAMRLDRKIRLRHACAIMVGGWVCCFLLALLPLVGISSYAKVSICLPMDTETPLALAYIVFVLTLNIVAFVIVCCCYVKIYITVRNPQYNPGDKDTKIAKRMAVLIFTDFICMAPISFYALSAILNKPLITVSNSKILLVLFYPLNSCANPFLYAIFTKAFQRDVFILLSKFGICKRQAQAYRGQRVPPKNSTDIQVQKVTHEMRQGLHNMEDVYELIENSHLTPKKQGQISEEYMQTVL

`C[C@H]1CCC[C@H](O)CCCCCc2cc(O)cc(O)c2C(=O)O1`: the result in experiment [1], in experiment [2], in experiment [4] and in [5] was inactive. Also, the Potency result in [3], in experiment [6], in experiment [7] and in [9] was “inactive” each time. Also, the Potency in experiment [8] is 0.0616 µM (active).

Take `CN1CCC(O)(c2ccc(F)cc2)C(C(=O)c2ccc(F)cc2)C1` (stereo not drawn): the result in [1], in experiment [2], in experiment [4], in [5] and in experiment [13] was inactive. For the same compound, the Potency result in experiment [3], in experiment [10], in [11], in experiment [12], in [14] and in experiment [15] was “inactive” each time. In addition, the Potency entry in experiment [6], in [7], in experiment [9], in experiment [16] and in experiment [17] was “inactive” in each case.

With `COC(=O)C(C)Oc1ccc(Oc2ccc(Cl)cc2Cl)cc1` (stereo not drawn), the result in experiment [1], in [4], in experiment [5] and in [13] was inactive. Further, the Potency result in experiment [3], in experiment [10], in [11], in [12], in [14] and in experiment [15] was “inactive” in each case. Also, the Potency result in experiment [6], in experiment [7], in experiment [9], in experiment [16] and in experiment [17] was “inactive” each time.

For the compound `CCOC(=O)N(C)C(=O)CSP(=S)(OCC)OCC`, the outcome in [1], in [4], in experiment [5] and in [13] was inactive. Moreover, the Potency entry in experiment [3], in experiment [10], in [11], in experiment [12], in experiment [14] and in experiment [15] was “inactive” throughout. Moreover, the Potency entry in experiment [6], in experiment [7] and in experiment [17] was “inactive” in each case.

Take `CC(C)CC(N(C)C)C1(c2ccc(Cl)cc2)CCC1` (stereo not drawn): the outcome in [1], in experiment [2], in experiment [4] and in experiment [5] was inactive. The Potency result in [3], in [10], in experiment [11], in experiment [12], in experiment [14] and in experiment [15] was “inactive” in each case. Besides, the Potency entry in experiment [7] and in experiment [17] was “inactive” in each case.

With `CC1=NNC(=O)N(/N=C/c2cccnc2)C1`, the outcome in experiment [1], in experiment [4] and in experiment [5] was inactive. Further, the Potency result in [3], in experiment [10], in [11], in experiment [12], in experiment [14] and in experiment [15] was “inactive” each time. The Potency entry in experiment [6], in experiment [7], in experiment [9], in experiment [16] and in experiment [17] was “inactive” in each case.

Turning to `CC(N)=S`, the result in experiment [1], in [4], in [5] and in [13] was inactive. Moreover, the Potency entry in experiment [3], in experiment [10], in experiment [11], in experiment [12], in experiment [14] and in experiment [15] was “inactive” each time. Further, the Potency entry in experiment [6], in experiment [7], in experiment [9], in [16] and in experiment [17] was “inactive” throughout.

With `CC1=C(C(=O)Nc2ccccc2)S(=O)(=O)CCO1`, the result in [1], in [4] and in experiment [5] was inactive. For the same compound, the Potency is 48.5 µM (active) in experiment [18], 21.7 µM (active) in experiment [10], 27.3 µM (active) in [11] and 3.06 µM (active) in [12]. The Potency entry in experiment [15], in experiment [6], in experiment [7], in experiment [9] and in experiment [16] was “inactive” throughout.

Regarding `CCOP(=S)(OCC)SCSP(=S)(OCC)OCC`, the result in experiment [1], in [4], in experiment [5] and in experiment [13] was inactive. Moreover, the Potency entry in experiment [18], in experiment [11], in experiment [12], in experiment [15], in experiment [7] and in [8] was “inactive” each time. Also, the Potency entry in experiment [9] and in experiment [17] was “inactive” throughout.
